Assay results as given in the supplement of paper PMC8699584.
Values joined by “and” are separate entries in the source; they are usually repeats but may differ in a detail not shown here. Identical values can stand only once. Counter-ions that a name gives are not always drawn. ± gives the standard deviation of the averaged measurements.

tested on: Mv4-11; experiment: cell viability relative to DMSO control (bortezomib = 0%); higher = less growth inhibition; conditions: 10 nM; 72 h
Procedure, shortened: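 Acute myeloid leukemia cells, 1000 per well in 50 µL, were incubated for 72 h on 384-well plates with 679 approved and investigational compounds, each at a single 10 nM dose. Viability was read by CellTiter-Glo luminescence. Values were expressed as percentages through per-plate linear regression against DMSO-treated (100%) and positive-control-treated (0%) cells.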

SMILES | cell viability
CCCCCCCCCCCCCCCCn1cc[n+](Cc2ccccc2)c1C | 111 ± 5.8%
COc1cc(N2CCC(N)CC2)ccc1Nc1ncc(Cl)c(-c2c[nH]c3ccccc23)n1 | 93.3 ± 5.9%
C[C@@H]1O[C@@H](Oc2cc(O)c3c(=O)c(O[C@@H]4O[C@@H](C)[C@H](O)[C@@H](O)[C@H]4O)c(-c4ccc(O)cc4)oc3c2)[C@H](O)[C@H](O)[C@H]1O [Kaempferitrin] | 105 ± 3.1%
COC(=O)c1ccc2c(c1)NC(=O)/C2=C(\Nc1ccc(N(C)C(=O)CN2CCN(C)CC2)cc1)c1ccccc1 | 99.8 ± 8.2%
CC(=O)c1cnc2ccc(-c3cc(Cl)c(O)c(Cl)c3)nc2c1N[C@H]1CC[C@H](CN(C)C)CC1 | 80.6 ± 6.8%
CCc1cncnc1N1CCN(Cc2nc3ccc(C(F)(F)F)cc3[nH]2)CC1 | 116 ± 7.7%
COc1c(C)c(C(=O)c2ccc(N)c(C(=O)O)c2)n2ccccc12 | 114 ± 7.3%
CNC(=O)c1cc(Oc2ccc(NC(=O)Nc3cc(C(C)(C)C)nn3-c3ccc4ncccc4c3)c(F)c2)ccn1 [DCC-2036 (Rebastinib)] | 107 ± 7.3%
C[C@@H]1CN(C(=O)c2ccc(NC(=O)c3cc(O[C@H](C)c4c(Cl)ccc(F)c4Cl)c(N)nn3)cc2)C[C@H](C)N1 [Ensartinib] | 118 ± 12%
FC(F)(F)c1ccc(CNc2ccc(Cc3c[nH]c4ncc(Cl)cc34)cn2)cc1 | 106 ± 19%
C=CCc1ccc(O)c(-c2ccc(O)c(CC=C)c2)c1 [Honokiol] | 112 ± 14%
CN(C)C[C@@H]1CCn2cc(c3ccccc32)C2=C(C(=O)NC2=O)c2cn(c3ccccc23)CCO1 [Ruboxistaurin hydrochloride] | 101 ± 10%
CN(C)CCOc1ccc(-c2nc(-c3ccncc3)c(-c3ccc4c(c3)CC/C4=N\O)[nH]2)cc1 | 101 ± 4%
O=C(NC[C@H](O)CO)c1ccncc1Nc1ccc(I)cc1F | 103% and 92.3%
CN1CC(O)C2=C/C(=N/NC(N)=O)C(=O)C=C21 (stereo not given) [Carbazochrome] | 107 ± 9.7%
Cc1cc(Nc2cc(N3CCN(C)CC3)nc(/C=C/c3ccccc3)n2)n[nH]1 | 105 ± 9.9%
CN(C)C(=O)c1cc2cnc(Nc3ccc(N4CCNCC4)cn3)nc2n1C1CCCC1 | 113 ± 12%
N#CC(c1ccnc(OCc2ccc(CN3CCOCC3)cc2)n1)c1nc2ccccc2s1 (stereo not given) | 109 ± 11%
NC(=O)c1ccc2nc(-c3ccc(Oc4ccc(Cl)cc4)cc3)[nH]c2c1 | 114 ± 6.3%
O=C(NCCO)c1cccc(-c2cc(Nc3ccc(OC(F)(F)F)cc3)ncn2)c1 | 107 ± 3.3%

SMILES | cell viability
CCN1CCN(c2ccc(Nc3cc(N(C)C(=O)Nc4c(Cl)c(OC)cc(OC)c4Cl)ncn3)cc2)CC1 | 106 ± 16%
CNc1nc(-c2ccc3c(N)n[nH]c3c2)cc(N2C[C@@H](C(=O)NC3CCCCC3)CC[C@H]2C)n1 | 99.15 ± 0.68%
CN1CCN(c2ccc(C(=O)Nc3cc(-c4cccc(NS(=O)(=O)c5ccccc5)c4)[nH]n3)cc2)CC1 | 85.5 ± 9.9%
Nc1cc(C(F)(F)F)c(-c2cc(N3CCOCC3)nc(N3CCOCC3)n2)cn1 [BKM120 (NVP-BKM120, Buparlisib)] | 99.8 ± 2.8%
CC(C)n1nc(-c2ccc3oc(N)nc3c2)c2c(N)ncnc21 | 86.16 ± 0.51%
CC(=O)c1c(C)c2cnc(Nc3ccc(N4CCNCC4)cn3)nc2n(C2CCCC2)c1=O | 105% and 111%
COc1cc2ncnc(Oc3ccc(CC(=O)Nc4cnn(C(C)C)c4)cc3)c2cc1OC | 29.8 ± 2.1%
C[C@@H]1O[C@@H](OC[C@H]2O[C@@H](Oc3c(-c4ccc(O)c(O)c4)oc4cc(O)cc(O)c4c3=O)[C@H](O)[C@@H](O)[C@@H]2O)[C@H](O)[C@H](O)[C@H]1O [Rutin] | 113.3 ± 0.28%
Oc1cc(-c2nc(-c3ccccc3)[nH]c2-c2ccncc2)ccc1Cl | 105 ± 3.6%
C[C@@H]1O[C@@H](O[C@@H]2[C@@H](O)[C@H](OCCc3ccc(O)c(O)c3)O[C@H](CO)[C@H]2OC(=O)/C=C/c2ccc(O)c(O)c2)[C@H](O)[C@H](O)[C@H]1O [Verbascoside] | 91.6 ± 5.3%
CNC(=O)c1ccccc1Nc1nc(Nc2ccc(N3CCNCC3)cc2)ncc1Cl | 23 ± 6.8%
Cc1cc(C(C)Nc2ccccc2)c2nc(N3CCOCC3)cc(=O)n2c1 (stereo not given) | 100 ± 3.8%
NC(=O)c1ncn([C@@H]2O[C@H](CO)[C@@H](O)[C@H]2O)c1N [AICAR (Acadesine)] | 111 ± 9.2%
C=CC(=O)Nc1cccc(C)c1Nc1ncc2cc(-c3c(Cl)c(OC)cc(OC)c3Cl)ccc2n1 | 112 ± 1.2%
CN(C)S(=O)(=O)c1ccc2c(c1)/C(=C/c1cc3c([nH]1)CCCC3)C(=O)N2 | 109 ± 1.4%
COc1cc2/c(=N/c3ccc(Br)cc3F)nc[nH]c2cc1OCC1CCN(C)CC1 [Vandetanib (ZD6474)] | 117 ± 41%
Cc1cc(N)c2ccccc2[n+]1CCCCCCCCCC[n+]1c(C)cc(N)c2ccccc21 [Dequalinium chloride] | 96.3 ± 16%
O=C(O)c1ccc2nc(-c3ccccc3)c(-c3ccccc3)nc2c1 | 111.7 ± 0.8%
CCN1CCN(Cc2ccc(C(=O)Nc3ccc(C)c(Oc4ccc5c(c4)CC(=O)N5)c3)cc2C(F)(F)F)CC1 | 114 ± 6.1%
Cc1cc(O)c2c(c1)C(=O)c1cccc(O)c1C2=O [Chrysophanic Acid] | 108 ± 12%
